Experimental data from the supplement of paper PMC12067926.

What was measured:
Test in all cases: relative growth (AUC of 72 h growth curve relative to DMSO control, dAUC) (ratio); higher = more growth (less inhibition), active = hit call of the paper
Settings in all cases: 20 µM;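 active = growth AUC significantly below the DMSO wells by Dunnett test; inactive = the rest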
[1] = test system: Prolinoborus 1 (Prolinoborus fasciculus)
In short: (§1)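 Whole sediment communities and bacterial isolates from Icelandic stream sediments and Silwood Park soil were brought to carrying capacity in Luria–Bertani medium. They were then diluted 1:100 into 96-well plates with each chemical at 20 µM in 1% DMSO, and A600 was recorded every hour for 72 h. The area under each growth curve, integrated by spline, was averaged across three biological replicates. This figure, divided by the mean of the DMSO controls, gives relative growth (dAUC).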

[2] = test system: Pseudomonas 1 (Pseudomonas baetica)
In short: as §1

[3] = test system: Pseudomonas 2 (Pseudomonas vancouverensis)
In short: as §1

[4] = test system: Pseudomonas 3 (Pseudomonas mandelii)
In short: as §1

[5] = test system: Pseudomonas 4 (Pseudomonas peli)
In short: as §1

[6] = test system: Pseudomonas 5 (Pseudomonas baetica)
In short: as §1

[7] = test system: Pseudomonas 6 (Pseudomonas sp.)
In short: as §1

[8] = test system: Rhizobium 1 (Rhizobium herbae)
In short: as §1

[9] = test system: Serratia 1 (Serratia sp. 2015-2462-01)
In short: as §1

[10] = test system: Sphingomonas 2 (Sphingomonas sp.)
In short: as §1

Measured: relative growth

CC1(C(=O)Nc2ccc(O)c(Cl)c2Cl)CCCCC1
inactive: [1] 0.938 | [2] 1.08 | [3] 1.01 | [4] 1.05 | [5] 0.976 | [6] 1.02 | [7] 1.16 | [8] 0.84 | [9] 0.976 | [10] 0.967

CN/C(=N\[N+](=O)[O-])NCc1cnc(Cl)s1
inactive: [1] 0.937 | [2] 1.1 | [3] 0.964 | [4] 1.01 | [5] 0.974 | [6] 1.03 | [7] 1.09 | [8] 0.902 | [9] 0.931 | [10] 0.945

COCC(C)N(C(=O)CCl)c1c(C)csc1C (stereo not given)
inactive: [1] 0.925 | [2] 1.04 | [3] 0.974 | [4] 1 | [5] 0.962 | [6] 1.07 | [7] 1.15 | [8] 1.04 | [9] 0.939 | [10] 1.01

O=C(O)COc1ccc(Cl)cc1Cl
inactive: [1] 1.01 | [2] 0.923 | [3] 0.971 | [4] 1.04 | [5] 1.01 | [6] 0.997 | [7] 1.07 | [8] 1.03 | [9] 0.96 | [10] 1.04

O=C(O)CNCP(=O)(O)O
inactive: [1] 0.991 | [2] 0.996 | [3] 0.994 | [4] 1.05 | [5] 0.979 | [6] 1 | [7] 1.1 | [8] 1.03 | [9] 1.01 | [10] 1.02

CC[C@H](C)[C@H]1O[C@]2(C=C[C@@H]1C)C[C@@H]1C[C@@H](C/C=C(\C)[C@@H](O[C@H]3C[C@H](OC)[C@@H](O[C@H]4C[C@H](OC)[C@@H](O)[C@H](C)O4)[C@H](C)O3)[C@@H](C)/C=C/C=C3\CO[C@@H]4[C@H](O)C(C)=C[C@@H](C(=O)O1)[C@]34O)O2.CO[C@H]1C[C@H](O[C@H]2[C@H](C)O[C@@H](O[C@@H]3/C(C)=C/C[C@@H]4C[C@@H](C[C@]5(C=C[C@H](C)[C@@H](C(C)C)O5)O4)OC(=O)[C@@H]4C=C(C)[C@@H](O)[C@H]5OC/C(=C\C=C\[C@@H]3C)[C@]54O)C[C@@H]2OC)O[C@@H](C)[C@@H]1O
inactive: [1] 0.894 | [2] 1.05 | [3] 1.01 | [4] 1.03 | [5] 1.02 | [6] 1.13 | [7] 1.04 | [8] 0.807 | [9] 0.958 | [10] 0.717

CC(C)CC(C)c1sccc1NC(=O)c1cn(C)nc1C(F)(F)F (stereo not given)
inactive: [1] 0.895 | [2] 1.11 | [3] 0.985 | [4] 1.05 | [5] 1 | [6] 1 | [7] 1.05 | [9] 0.974 | [10] 0.888
active: [8] 0.331

CCCCCCCCCCCCNC(=N)N
active: [1] 0.00813 | [5] 0.847 | [8] 0.00569 | [9] 0.00141 | [10] 0.00501
inactive: [2] 1.05 | [3] 0.94 | [4] 0.902 | [6] 0.904 | [7] 0.922

O=C1C2(Cl)C3(Cl)C4(Cl)C(Cl)(Cl)C5(Cl)C3(Cl)C1(Cl)C5(Cl)C24Cl (stereo not given)
inactive: [1] 0.943 | [2] 1.01 | [3] 0.962 | [4] 0.955 | [5] 0.934 | [6] 1.07 | [7] 1.14 | [9] 0.909
active: [8] 0.292 | [10] 0.382

CC(C)(C)c1ccc(CSc2cnn(C(C)(C)C)c(=O)c2Cl)cc1
inactive: [1] 0.998 | [2] 1 | [3] 1.01 | [4] 1.02 | [5] 1.02 | [6] 1.01 | [7] 1.13 | [8] 1.04 | [9] 1.06 | [10] 0.802

CO/C=C(/C(=O)OC)c1ccccc1Oc1cc(Oc2ccccc2C#N)ncn1
inactive: [1] 0.973 | [2] 1.07 | [3] 1.02 | [4] 1.06 | [5] 1.03 | [6] 1.03 | [7] 1.08 | [8] 0.967 | [9] 0.967 | [10] 1.09

CCC(C)c1ccccc1OC(=O)NC (stereo not given)
inactive: [1] 1.02 | [2] 0.95 | [3] 1.01 | [4] 1.07 | [5] 1.01 | [6] 1.04 | [7] 1.09 | [8] 1.01 | [9] 0.971 | [10] 1

Cc1cc(C)c(C2=C(OC(=O)CC(C)(C)C)C3(CCCC3)OC2=O)c(C)c1
inactive: [1] 0.977 | [2] 1.1 | [3] 1.12 | [4] 1.09 | [5] 1 | [6] 1.03 | [7] 1.2 | [8] 0.937 | [9] 1.03 | [10] 1.01

CN/C(=N/CC1CCOC1)N[N+](=O)[O-] (stereo not given)
inactive: [1] 0.955 | [2] 0.963 | [3] 0.983 | [4] 1.03 | [5] 1.03 | [6] 0.992 | [7] 1.06 | [8] 0.912 | [9] 1.01 | [10] 1.14

CC[C@H]1CCC[C@H](O[C@H]2CC[C@H](N(C)C)[C@@H](C)O2)[C@@H](C)C(=O)C2=C[C@@H]3[C@@H](C=C(C)[C@@H]4C[C@@H](O[C@@H]5O[C@@H](C)[C@H](OC)[C@@H](OC)[C@H]5OC)C[C@@H]34)[C@@H]2CC(=O)O1.CC[C@H]1CCC[C@H](O[C@H]2CC[C@H](N(C)C)[C@@H](C)O2)[C@@H](C)C(=O)C2=C[C@H]3[C@@H]4C[C@H](O[C@@H]5O[C@@H](C)[C@H](OC)[C@@H](OC)[C@H]5OC)C[C@H]4C=C[C@H]3C2CC(=O)O1
inactive: [1] 0.832 | [2] 1.14 | [3] 0.981 | [4] 1.04 | [5] 1.05 | [6] 1.06 | [7] 1.01 | [8] 0.89 | [9] 1.1 | [10] 1

CCc1cnc(C2=NC(C)(C(C)C)C(=O)N2)c(C(=O)O)c1 (stereo not given)
inactive: [1] 0.973 | [2] 0.912 | [3] 0.944 | [4] 1.01 | [5] 0.967 | [6] 1.01 | [7] 1.04 | [8] 0.975 | [9] 0.958 | [10] 1.03

O=C(NCCc1ncc(C(F)(F)F)cc1Cl)c1ccccc1C(F)(F)F
inactive: [1] 0.967 | [2] 1.08 | [3] 0.981 | [4] 1.07 | [5] 0.964 | [6] 0.99 | [7] 1.05 | [8] 0.94 | [9] 0.971 | [10] 1.02

CNC(=O)CSP(=S)(OC)OC
inactive: [1] 0.985 | [2] 0.984 | [3] 0.991 | [4] 1.02 | [5] 0.963 | [6] 1.02 | [7] 1.19 | [8] 1.05 | [9] 0.96 | [10] 1.07

COC(=O)Nc1nc2ccccc2[nH]1
inactive: [1] 1.03 | [2] 1.05 | [3] 0.975 | [4] 1 | [5] 1.01 | [6] 1.05 | [7] 1.08 | [8] 0.944 | [9] 0.978 | [10] 0.732

CS(=O)(=O)c1cc(C(F)(F)F)ccc1C(=O)c1cnoc1C1CC1
inactive: [1] 1 | [2] 0.985 | [3] 1.02 | [4] 1.01 | [5] 1.02 | [6] 0.96 | [7] 0.911 | [8] 1.11 | [9] 1.06 | [10] 1.11

CCCCc1c(C)nc(NCC)nc1OS(=O)(=O)N(C)C
inactive: [1] 1.04 | [2] 1.06 | [3] 0.978 | [4] 1.02 | [5] 0.97 | [6] 0.981 | [7] 1 | [8] 1.05 | [9] 0.96 | [10] 0.969

CC(C)N(C)S(=O)(=O)NC(=O)c1cc(-n2c(=O)cc(C(F)(F)F)n(C)c2=O)c(F)cc1Cl
inactive: [1] 0.979 | [2] 1.01 | [3] 1.02 | [4] 1.04 | [5] 1.02 | [6] 1.06 | [7] 1.07 | [8] 1.05 | [9] 0.977 | [10] 1.07

COP(N)(=O)SC (stereo not given)
inactive: [1] 0.972 | [2] 1.04 | [3] 0.982 | [4] 1.06 | [5] 0.995 | [6] 1.1 | [7] 1.06 | [8] 0.973 | [9] 0.965 | [10] 0.675

CC(C)N1C(=O)c2ccccc2NS1(=O)=O
inactive: [1] 1.01 | [2] 1.16 | [3] 1.03 | [4] 1.02 | [5] 0.975 | [6] 1.01 | [7] 1.03 | [8] 1.04 | [9] 0.991 | [10] 1.01

CNC(=O)c1cc(Cl)cc(C)c1NC(=O)c1cc(Br)nn1-c1ncccc1Cl
inactive: [1] 0.997 | [2] 0.975 | [3] 0.996 | [4] 0.958 | [5] 1.01 | [6] 0.958 | [7] 0.922 | [8] 0.944 | [9] 1.04 | [10] 1.06

CCCCC(C#N)(Cn1cncn1)c1ccc(Cl)cc1 (stereo not given)
inactive: [1] 0.947 | [2] 0.939 | [3] 0.943 | [4] 0.993 | [5] 0.927 | [6] 0.963 | [7] 0.907 | [8] 0.958 | [9] 0.973 | [10] 0.96

CC1(C)C(C=C(Cl)Cl)C1C(=O)OC(C#N)c1ccc(F)c(Oc2ccccc2)c1 (stereo not given)
inactive: [1] 1.04 | [2] 1.22 | [3] 1.02 | [4] 1.02 | [5] 0.964 | [6] 1.03 | [7] 1.03 | [8] 1.06 | [9] 0.994 | [10] 1.03
